Measured values as given in publication PMC4336329 (PLoS ONE, 2015).
The campaign covered roughly 310,000 compounds. About 14,000 (4.5%) showed an effect of 50% or more. Effects have a minus sign here. What follows is part of a selection rich in strong results, with near analogues and random picks from the rest.

The molecules below were run against human ether-à-go-go-related gene (hERG) potassium channel (human, UniProt Q12809) (assay: primary screen, population patch clamp on CHO cells stably expressing hERG; higher = less effect of the substance).
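Further: peak tail current of the secondary pulse compared with the same well before compound.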

human ether-à-go-go-related gene (hERG) potassium channel, sequence (Q12809 whole entry, looked up): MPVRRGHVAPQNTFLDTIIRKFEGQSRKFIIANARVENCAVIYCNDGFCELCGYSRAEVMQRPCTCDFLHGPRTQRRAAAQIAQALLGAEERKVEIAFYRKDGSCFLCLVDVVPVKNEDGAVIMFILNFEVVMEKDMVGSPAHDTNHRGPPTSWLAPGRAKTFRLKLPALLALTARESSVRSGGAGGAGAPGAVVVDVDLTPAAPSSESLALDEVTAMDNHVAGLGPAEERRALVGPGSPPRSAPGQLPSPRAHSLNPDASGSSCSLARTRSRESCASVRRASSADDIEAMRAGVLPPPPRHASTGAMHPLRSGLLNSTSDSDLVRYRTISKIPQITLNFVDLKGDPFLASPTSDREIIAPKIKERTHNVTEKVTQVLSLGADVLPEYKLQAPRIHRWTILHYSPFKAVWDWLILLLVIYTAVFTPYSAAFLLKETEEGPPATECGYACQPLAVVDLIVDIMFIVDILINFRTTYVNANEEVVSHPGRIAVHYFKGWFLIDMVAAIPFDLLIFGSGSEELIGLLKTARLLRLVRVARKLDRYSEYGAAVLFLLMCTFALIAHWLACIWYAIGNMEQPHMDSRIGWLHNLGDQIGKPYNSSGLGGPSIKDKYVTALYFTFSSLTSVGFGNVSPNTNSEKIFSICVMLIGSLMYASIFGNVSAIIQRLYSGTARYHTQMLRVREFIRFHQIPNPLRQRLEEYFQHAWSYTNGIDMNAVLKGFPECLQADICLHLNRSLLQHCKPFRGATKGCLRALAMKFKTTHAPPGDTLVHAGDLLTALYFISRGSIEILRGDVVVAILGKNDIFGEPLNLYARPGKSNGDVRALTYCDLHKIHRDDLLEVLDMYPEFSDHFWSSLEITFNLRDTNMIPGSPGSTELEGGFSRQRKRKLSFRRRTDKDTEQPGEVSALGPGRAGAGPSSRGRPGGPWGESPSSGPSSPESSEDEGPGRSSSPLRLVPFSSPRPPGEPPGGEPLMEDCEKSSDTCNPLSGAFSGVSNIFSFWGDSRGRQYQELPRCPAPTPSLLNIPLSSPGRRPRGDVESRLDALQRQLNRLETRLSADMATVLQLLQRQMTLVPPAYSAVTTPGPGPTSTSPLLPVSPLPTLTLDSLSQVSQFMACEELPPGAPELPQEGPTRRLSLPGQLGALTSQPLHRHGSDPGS

SMILES	hERG current change (%, negative = inhibition) at 10uM [%]
COc1ccccc1CNCc1ccc(OC)c(OC)c1OC.O=C(O)C(=O)O	-8
CC1CCC/C(=C\Nc2ccc(O)cc2)C1=O (stereo not drawn)	-0.0111
O=C(CN(c1ccc(F)cc1)S(=O)(=O)c1ccc2c(c1)OCCO2)Nc1ccc2c(c1)OCO2	14.4
Cl.O=C(CN1CCC(NC(=O)c2ccccc2Cl)CC1)NCc1ccco1	-2.98
COc1ccc(/C=N/NC(=O)CCC(=O)Nc2ccc(F)cc2)c(OC)c1	14.9
Cc1ccc(-n2nnnc2SCC(=O)c2c(N)n(C3CC3)c(=O)[nH]c2=O)c(C)c1	-4.23
O=C(N/N=C/c1coc2ccccc2c1=O)c1ccccc1Br	-0.324
Nn1c(SCC(=O)N2CCN(S(=O)(=O)c3ccc(Cl)cc3)CC2)nnc1-c1cccs1	-52.1
Clc1ccc(Cl)c(OCCCCNCc2ccccc2)c1.O=C(O)C(=O)O	-71.5
COc1ccc(N(C)S(=O)(=O)c2ccc(Cl)c(C(=O)NCC(C)(C)N3CCOCC3)c2)cc1	-41.5
CC1=NN(Cc2cc(C(C)(C)C)c(O)c(C(C)(C)C)c2)C(=O)C1	17.2
COc1ccc(S(=O)(=O)N2CCN(CCC(=O)Nc3ccc(F)cc3)CC2)cc1	-18.9
COc1ccc2c(C)nc(Nc3nc(C)cc(C)n3)nc2c1	5.64
CCN(C(=O)CSc1nc2ccccc2n1CC)C1CCS(=O)(=O)C1 (stereo not drawn)	0.264
COc1ccccc1NC(=O)c1ccc(NS(=O)(=O)c2ccc(F)c(F)c2F)cc1	-6.5
O=[N+]([O-])c1cc(-n2cnnn2)ccc1N1CCC(Cc2ccccc2)CC1	-54.9
CC(=O)Nc1cccc(NC(=O)CSc2nnc3ccc(-c4ccncc4)nn23)c1	-17.8
Cc1ccc(CNc2ccc3c(c2)ncn3C(C)C)cc1	-78.3
CCN(CC)CCN(C(=O)c1ccc(C(=O)c2ccccc2)cc1)c1nc2cc3c(cc2s1)OCO3.Cl	-43.8
COc1ccc(C(=O)C2CCN(C(=S)NCC3CCCO3)CC2)cc1 (stereo not drawn)	-7.23
CC(=O)NC(Cc1ccccc1C)C(=O)NC1CCN(C(=O)c2cccc(C)c2)CC1 (stereo not drawn)	34.5

SMILES	hERG current change (%, negative = inhibition) at 10uM [%]
Cc1c(NC(=O)c2ccc(Cl)nc2)cccc1-c1nc2cccnc2s1	-48.1
Cc1ccc(C(C)C)c(OCC(=O)NCC(c2cccs2)N2CCOCC2)c1 (stereo not drawn)	-48.1
F[B-](F)(F)F.O=[N+]([O-])c1ccc2nc(-[n+]3c(-c4ccccc4)cc(-c4ccccc4)cc3-c3ccccc3)[nH]c2c1	-61.8
COc1ccc(C(=O)CN2C3=NCCCN3c3ccccc32)cc1OC	-36.5
FC(F)(F)c1cccc(Nc2cc(-c3ccccc3)nc3ncnn23)c1	13.5
CCN(CC(=O)Nc1ccccc1OC)C(=O)c1ccccc1Sc1ccccc1C#N	8.48
COc1ccccc1N1CCN(CC(C)N(C(=O)C2CCCCC2)c2ccccn2)CC1 (stereo not drawn)	-67.9
COc1cc(C(=S)N2CCCCC2)ccc1OCC(=O)Nc1ccccc1Cl	18.9
COC(=O)C(CSCc1ccccc1)NC(=O)CSc1nc(C)cc(=O)[nH]1 (stereo not drawn)	18.4
S=c1[nH]nc(-c2ccccc2)n1/N=C/c1c[nH]c2ccccc12	12.1
COc1cccc(OCC(O)CN2CCN(c3ccc(Cl)cc3)CC2)c1 (stereo not drawn)	-71.9
Cc1ccc(-c2nc3c(c(SCC(=O)N4CCOCC4)n2)COC(C)(C)C3)cc1	3.09
Cc1cccc(NC(=O)CN2C(=O)/C(=C3\SC(=S)N(CC4CCCO4)C3=O)c3ccccc32)c1 (stereo not drawn)	12.9
CCOc1ccc(CN2CCN(Cc3cccn3-c3cccnc3)CC2CCO)cc1 (stereo not drawn)	-84.1
CCOCCn1c(SC(C)C(C)=O)nc2c1c(=O)[nH]c(=O)n2C (stereo not drawn)	-42.8
CC(=O)c1ccc(N2CCN(CC(O)COC(c3ccccc3)c3ccccc3C)CC2)cc1 (stereo not drawn)	-41
CCOC(=O)c1c(P(=O)(N2CCOCC2)N2CCOCC2)noc1N	-0.372
Cc1cc(C)nc(NS(=O)(=O)c2ccc(NC(=O)c3ccc4c(c3)OCO4)cc2)n1	-0.197
COc1ccc(C(=O)c2c3ccc([N+](=O)[O-])cc3[n+]([O-])n2CCC[NH3+])cc1.[Cl-]	-47.4
COc1cc(NC(=O)CN2CCN(c3ccccc3F)CC2)c(C)cc1[N+](=O)[O-]	28.2
Cc1cccc(OCC(=O)N/N=C\c2cc3c(cc2[N+](=O)[O-])OCO3)c1C	-7.82

SMILES	hERG current change (%, negative = inhibition) at 10uM [%]
CCN(CC)CCOC(=O)/C=C/c1ccccc1.Cl	-12.4
Cc1ccc(CNC(=O)CN2CCN(c3ccc(F)cc3)CC2)cc1	-50.8
O=C(N/N=C/c1cn(-c2ccccc2)nc1-c1cccnc1)c1cccnc1	-50.3
O=C(c1ccccn1)C1CCCN(Cc2cn[nH]c2-c2cc3ccccc3o2)C1 (stereo not drawn)	-70
O=[N+]([O-])c1ccc(/C=N/NC2=NS(=O)(=O)c3ccccc32)cc1	-7.49
O=C(NCCCN1CCC(Cc2ccccc2)CC1)C1CC(=O)N(C2CCCCCC2)C1 (stereo not drawn)	-66.8
CCOC(=O)c1cnc2ccc(OCC)cc2c1N(C)Cc1ccccc1	-11.9
COc1ccccc1-n1c(=O)oc2ccc(Cl)cc2c1=O	-7.54
Cc1ccc(OCCCC(=O)Nc2cc(Cl)ccc2-n2cncn2)cc1	-22.4
O=C(CSc1nc2ncccc2[nH]1)Nc1ccc2c(c1)OCO2	9.63
CCOC(=O)NC(c1ccc(C(C)C)cc1)C(Cl)(Cl)Cl (stereo not drawn)	1.44
COc1cc(CN2CCN(CCc3ccccc3)C(CCO)C2)cc(OC)c1 (stereo not drawn)	-63.5
CC1CCCCN1C(=O)COC(=O)C1CCN(S(=O)(=O)c2c(Cl)cccc2Cl)CC1 (stereo not drawn)	-56.4
CCCCN(CCCC)C(=O)c1sc2nc(N3CCOCC3)c3c(c2c1N)CCCC3	9
Cc1ccccc1NC(=O)c1ccc(S(=O)(=O)C(F)F)cc1	-27.6
Cc1ccc(S(=O)(=O)N2CCC(C(=O)NCc3ccccc3CN3CCCC3)CC2)cc1C	-68.7
O=C(Nc1cccc(S(=O)(=O)N2CCCCC2)c1)C1CCC1	3.43
CCOc1ccc(C(=O)NCC(=O)OCC(=O)Nc2ccccc2OC)cc1	-18.1
O=C1CC(c2ccc(F)cc2)CC2=C1C(c1ccc([N+](=O)[O-])o1)Nc1ccccc1N2 (stereo not drawn)	-47.3
Cc1cc(C(=O)Nc2ccc(F)cc2)c2ccccc2n1	-0.679
CC1CCCCN1Cc1c(O)ccc2c(=O)c(-c3ccc(Cl)cc3Cl)coc12 (stereo not drawn)	-60.7

SMILES	hERG current change (%, negative = inhibition) at 10uM [%]
Cc1cc(NC(=O)CSc2nc3ccsc3c(=O)n2NC(=O)c2ccccc2)no1	-1.69
Cc1cccc(-n2ccnc2CN2CCN(C(C)C)C(CCO)C2)c1 (stereo not drawn)	-12.3
C=CCNC(=O)C(C)N1c2cccc3cccc(c23)S1(=O)=O (stereo not drawn)	9.53
COc1ccccc1NC(=S)NNC(=O)c1c(Cl)c(C)nn1C	32.8
COc1ccc(SC[C@H](Cc2ccccc2)N2CC[C@@H](NC(=O)OCc3ccccc3)CCC2=O)cc1	-10.2
CCOC(=O)CC(NC(=O)c1cc2cccc(OC)c2oc1=O)c1cccc([N+](=O)[O-])c1 (stereo not drawn)	-23
O=c1c2cc3c(cc2[nH]c(=S)n1CCN1CCOCC1)OCO3	9.66
COc1ccc(OCc2cccc(C(=O)NN)c2)cc1	2.35
COCC1CCN(C(=O)c2cc(COc3ccc(F)cc3F)on2)C1 (stereo not drawn)	-13.2
Cc1nn(-c2ccc(F)cc2)c(C)c1CN1CCN(CCc2ccccc2)C(CCO)C1 (stereo not drawn)	-67.5
CCCCN(CCCNC(=O)C1CCN(S(=O)(=O)CC)CC1)c1ccccc1	-51.1
O=C(CN(Cc1ccccc1)C(=O)CCC(=O)Nc1nccs1)NCc1ccc(F)cc1	-1.38
COc1cc(OC)c(OC)cc1CN1CCN(c2ccccc2OC)CC1	-31.1
CC(C)N1CCc2c(sc(NC(=O)CCc3ccccc3)c2C(N)=O)C1.Cl	-57.2
Cn1ccnc1COc1ccc(C=O)cc1	10.4
Cc1cc2c(cc1S(=O)(=O)N1CCCC1)n(C)c(=O)c(=O)n2C	-4.62
O=C(Nc1ccc(Cl)c(Cl)c1)N(CCCN1CCOCC1)Cc1cccs1	-78
CCOc1ccc(-n2c(=O)c3ccccc3c3ccccc3c2=O)cc1	17.8
COc1ccccc1NS(=O)(=O)c1cc(NC(=O)c2[nH]c(C)c(C(C)=O)c2C)ccc1N1CCOCC1	0.128
Cc1ccccc1OCC(=O)NC(=S)Nc1ccc(N2CCOCC2)c(Cl)c1	15.3
O=C(C1CCC(=O)N(C2CCCC2)C1)N1CCN(c2ccccc2Cl)CC1 (stereo not drawn)	-15.8
